{
  "source": "PubChem BioAssay (NCATS)",
  "note": "Results filed as inconclusive are left out. Calls of active or inactive are those of the source. Calls come from the whole dose curve; as a rule, active = well fitted cell-killing curve with a large enough effect; inconclusive = small, poorly fitted or top-dose-only effect, or effect the other way; inactive = no such curve, though single readings can be large or run the other way.",
  "data": [
    {"experiment": "MultiTox-Fluor Cytotoxicity Assay - LYMP1-002 - Dead Cells (AID 960);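 note: cells exposed to compound for 16 h at 37 °C; 0% = DMSO and 100% = tetraoctylammonium bromide; nearly all actives have a fitted effect of over 60% in size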", "conditions": "LYMP1-002 lymphoblastoid cells, dead-cell protease fluorescence; series mostly up to 46.1 µM; cytotoxicity (dead cells): at the top concentration", "description": "NIH Chemical Genomics Center [NCGC]\nNIH Molecular Libraries Screening Centers Network [MLSCN]\nNational Institutes of Environmental Health Sciences [NIEHS]\nNational Toxicology Program [NTP]\nWe have developed a 1536-well cell-based assay for quantitative high throughput screening (qHTS) against a number of cell lines to determine in vitro cytotoxicity of small molecules. This particular assay uses a human lymphoblastoid cell line (LYMP1-002) purchased from Coriell Institute.\nNCGC Assay Protocol Summary:\nThe MultiTox-Fluor Cytotoxicity Assay (Promega) is a homogeneous method to simultaneously measure the relative number of live and dead cells in culture by detecting changes in cell membrane integrity. There are two fluorogenic peptide substrates in the assay reagent. Viable cells are determined when the cell-permeant substrate (GF-AFC) enters the cell and is cleaved by protease from live cells resulting in liberated fluorophore. This live-cell protease activity restricted to viable cells is proportional to cell number. The dead cells are determined by using fluorogenic cell-impermeant peptide substrate (bis-AAF-R110) which cleaved by dead cell proteases leaking from damaged cell membrane.\nUsing the MultiTox-Fluor Cytotoxicity Assay, the relative number of dead cells was measured in the lymphoblastoid cell line with complete culture medium following compound treatment for 16 hours. The assay was performed in opaque black Kalypsys 1536-well plates. In the screen, tetraoctylammonium bromide was used as positive control. Library compounds were measured for their ability to cause acute toxicity in the cell line, as reflected by an increase in dead cell protease activity, in a concentration-dependent manner. Data were normalized to the controls for basal activity (DMSO only) and 100% stimulation (15 uM tetraoctylammonium bromide). AC50 values were determined from concentration-response data modeled with the standard Hill equation.\nqHTS protocol for MultiTox-Fluor Cytotoxicity assay\n[Step] [Parameter] [Value] [Description]\n1. Reagent; 5 uL; 2500 lymphoblastoid cells/well\n2. Time; 5 hr; 37 C incubation\n4. Controls; 23 nL; Tetraoctylammonium bromide 6.4pM to 92 uM\n5. Time; 16 hr; 37 C incubation\n6. Reagent; 5 uL; MuliTox-Fluor Assay reagent\n7. Time; 60 min; Room Temperature\n8. Detection; dead-cell fluorescence (Ex/Em=485/520); EnVision plate reader\nKeywords: cytotoxicity, lymphoblastoid cell line, fluorescence, NTPHTS, NTPHTS_NCGC, NIEHS, EPA, DSSTox, MLSMR, MLSCN, NIH Roadmap, qHTS, NCGC", "values": [
      {"molecule": "CCCCCCCC(=O)OCC(COC(=O)CCCCCCC)OC(=O)CCCCCCC", "cytotoxicity (dead cells)": "18.5% (inactive)"},
      {"molecule": "CC(=O)Nc1cccc(O)c1", "cytotoxicity (dead cells)": "8.37% (inactive)"},
      {"molecule": "CC(=O)NS(=O)(=O)c1ccc(N)cc1", "cytotoxicity (dead cells)": "-15% (inactive)"},
      {"molecule": "C=CCNC(N)=S", "cytotoxicity (dead cells)": "-5.51% (inactive)"},
      {"molecule": "CC(=O)Nc1ccc(C(=O)O)cc1", "cytotoxicity (dead cells)": "16.8% (inactive)"},
      {"molecule": "CCCC(O)C(CC)CO", "note": "(stereo unspecified)", "cytotoxicity (dead cells)": "6.3% (inactive)"},
      {"molecule": "CC(=O)OCC(COC(C)=O)OC(C)=O", "cytotoxicity (dead cells)": "-7.14% (inactive)"},
      {"molecule": "Nc1ccc(S(=O)(=O)c2ccc(N)cc2)cc1", "cytotoxicity (dead cells)": "13.5% (inactive)"},
      {"molecule": "O=C1c2cccc(O)c2C(=O)c2c(O)cccc21", "cytotoxicity (dead cells)": "-3.23% (inactive)"},
      {"molecule": "CCN(CC)C(=O)c1cccc(C)c1", "cytotoxicity (dead cells)": "22.3% (inactive)"},
      {"molecule": "Cc1cc(C)nc(NS(=O)(=O)c2ccc(N)cc2)n1", "cytotoxicity (dead cells)": "7.5% (inactive)"},
      {"molecule": "CCCCCC(N)=O", "cytotoxicity (dead cells)": "22% (inactive)"},
      {"molecule": "O=C(O)CCCCC1CCSS1", "note": "(stereo unspecified)", "cytotoxicity (dead cells)": "-1.2% (inactive)"},
      {"molecule": "CC1CC(OC(=O)c2ccccc2O)CC(C)(C)C1", "note": "(stereo unspecified)", "cytotoxicity (dead cells)": "23% (inactive)"},
      {"molecule": "FC(F)(F)C(Cl)Br", "note": "(stereo unspecified)", "cytotoxicity (dead cells)": "2.54% (inactive)"},
      {"molecule": "COc1ccc(O)cc1", "cytotoxicity (dead cells)": "19.2% (inactive)"},
      {"molecule": "Cc1cc(=O)[nH]c(=S)[nH]1", "cytotoxicity (dead cells)": "10% (inactive)"},
      {"molecule": "O=C(c1ccccc1)C(O)c1ccccc1", "note": "(stereo unspecified)", "cytotoxicity (dead cells)": "5.22% (inactive)"},
      {"molecule": "CCCCOC(=O)c1ccc(N)cc1", "cytotoxicity (dead cells)": "-3.95% (inactive)"},
      {"molecule": "CC(=O)Nc1ccccc1", "cytotoxicity (dead cells)": "29.5% (inactive)"},
      {"molecule": "O=C1C(c2[nH]c3ccccc3c2O)=Nc2ccccc21", "cytotoxicity (dead cells)": "-0.871% (inactive)"}
    ]}
  ]
}
